Screens: PubChem, National Center for Advancing Translational Sciences (NCATS)
Tb PFK inh: qHTS Assay to Find Inhibitors of T. brucei phosphofructokinase | ATP-dependent 6-phosphofructokinase (Trypanosoma brucei brucei), O15648 | T. brucei PFK, ADP-Glo luminescence | Potency, µM (doses to about 57.5 µM), for the others: top-dose activity, negative = inhibition, hits mostly inhibitors | 0.17% of 330,000 active | AID 485367, 2010;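 note: 0% = uninhibited 1x PFK enzyme wells and -100% = no-enzyme wells; nearly all actives have a fitted effect of over 60% in size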
Target sequence (O15648 whole entry, looked up): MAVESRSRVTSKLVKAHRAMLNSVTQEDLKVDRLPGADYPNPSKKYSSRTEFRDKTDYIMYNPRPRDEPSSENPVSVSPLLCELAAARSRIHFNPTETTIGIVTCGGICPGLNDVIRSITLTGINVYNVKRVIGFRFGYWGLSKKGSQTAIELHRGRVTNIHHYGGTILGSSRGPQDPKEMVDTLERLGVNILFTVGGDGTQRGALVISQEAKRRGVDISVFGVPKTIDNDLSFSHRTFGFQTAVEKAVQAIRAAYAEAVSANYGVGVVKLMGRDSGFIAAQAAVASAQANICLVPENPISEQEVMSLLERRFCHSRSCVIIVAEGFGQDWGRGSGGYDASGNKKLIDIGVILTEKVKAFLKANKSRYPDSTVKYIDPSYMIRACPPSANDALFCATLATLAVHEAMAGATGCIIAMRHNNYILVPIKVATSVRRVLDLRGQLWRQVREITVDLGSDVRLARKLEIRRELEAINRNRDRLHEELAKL
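Compounds were pin-transferred as a titration series up to 57 uM into substrate buffer (0.5 mM F6P, 0.1 mM ATP, pH 8.0), then 1.25 nM PFK was added and reactions ran 45 min before ADP-Glo detection.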
Rango dissoc inh: qHTS Assay for Inhibitors of RanGTP induced Rango (Ran-regulated importin-beta cargo) - Importin beta complex dissociation. Snurportin-1 (Homo sapiens) + GTP-binding nuclear protein Ran (Homo sapiens) + Importin …. Biochemical FRET Rango-importin beta, RanGTP-induced dissociation. Potency, µM (titrated, usually from 46.1 µM), without a hit: at the top dose activity change, negative = inhibition. 0.071% of 340,000 active; calls by dose curve; note: % of control where 0% means no effect; nearly all actives have a fitted effect of over 45% in size
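Rango FRET biosensor (snurportin-1 IBB flanked by N-terminal EYFP and C-terminal CFP10) at 0.1 uM, with 0.25 uM importin beta in PBS, 1mM DTT, 0.02% Tween-20, 0.1% BSA. 0.6 uM Ran, 2mM GTP and 0.2 uM RCC1 were then added for 45 min at room temperature. Inhibition read as loss of FRET rise.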
Rango complex inh: qHTS Assay for Inhibitors of Rango (Ran-regulated importin-beta cargo) - Importin beta complex formation | Rango CFP/YFP FRET sensor + importin beta, 45 min | Potency, µM (titrated, usually from 92.2 µM), for the others: at the top dose inhibition of complex formation | 0.031% of 340,000 active; calls by dose curve;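 note: 0% = DMSO wells and 100% = buffer wells lacking importin beta; nearly all actives have a fitted effect of over 15% in size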
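FRET biosensor (snurportin 1 IBB flanked by EYFP and cerulean), 50 nM, with compound 5 min, then 0.125 microM importin beta in PBS, 1 mM DTT, 0.02% Tween-20, 0.1% BSA. CFP/YFP ratio read after 45 min at room temperature; pre-read flags interference.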
ELG1 repair inh: qHTS screen for small molecules that inhibit ELG1-dependent DNA repair in human embryonic kidney (HEK293T) cells expressing luciferase-tagged ELG1; Potency, µM (titrated, usually from 46.1 µM), inactives show at the top dose activity change, negative = inhibition, actives largely listed as inhibitors; HEK293T ELG1-luciferase reporter, luminescence, 16 h; DNA damage induced by 5-fluorouridine; 2.3% of 330,000 active; note: % is set by controls: 0 for no effect and ±100 for the full control effect; nearly all actives have a fitted effect of over 55% in size
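DMSO vehicle served as the neutral condition. Each well held 2,000 cells given 5-fluorouridine plus compound; after 16 hr at 37 °C/5% CO2, ONE-Glo was added and luciferase measured 30 min later.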
PKM2 act: qHTS Assay for Activators of Human Muscle isoform 2 Pyruvate Kinase. Pyruvate kinase PKM (Homo sapiens), P14618. purified PKM2, Kinase-Glo ATP luminescence, activation; response scale: 0% is enzyme alone, no compound. Potency, µM (titrated, usually from 57.5 µM), without a hit: top-dose activation, hits mostly activators. 0.34% of 260,000 active; note: % is set by controls: 0 for no effect and ±100 for the full control effect; nearly all actives have a fitted effect of over 55% in size
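hPK-M2, >95% pure; 0.1 mM ADP / 0.5 mM PEP final; imidazole pH7.2 buffer w/ 7 mM MgCl2, 50 mM KCl; 1 h RT; Kinase-Glo lum. Intermediate enzyme activity for dual inhibitor/activator qHTS.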
Tb PGK inh: qHTS Assay to Find Inhibitors of Phosphoglycerate Kinase; PGK/GAPDH coupled, Kinase-Glo luminescence, 60 min; Potency, µM (doses to about 57.5 µM), without a hit: at the top dose activity change, negative = inhibition, actives largely listed as inhibitors; AID 602233, 2012; 0.043% of 380,000 active; note: % is set by controls: 0 for no effect and ±100 for the full control effect; nearly all actives have a fitted effect of over 60% in size
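Luminescent ATP detection (Kinase-Glo Plus) follows a 60-minute room-temperature incubation, with wells lacking PGK as controls. Buffer: 100 mM TEA (pH 7.6), 5 mM MgCl2, 0.01% Tween-20. Coupling enzyme GAPDH (100 nM final) supplies unstable 1,3-BPG in-well.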
An asterisk follows results filed as active; i = inactive; ? = inconclusive; / = no result given; [ ] = dose if it differs, or a comment. An excerpt weighted towards active compounds, which were near 2.4% of everything screened. Unless noted, calls come from the whole dose curve; as a rule, active = well fitted curve in the direction sought with a large enough effect; inconclusive = small, poorly fitted or top-dose-only effect, or another doubt; inactive = no such curve, though single readings can be large; an effect the other way counts as inactive or inconclusive. Potency is the fitted concentration of half-maximal effect.

SMILES	Tb PFK inh	Rango dissoc inh	Rango complex inh	ELG1 repair inh	PKM2 act	Tb PGK inh
O=C(CCc1c[nH]c2ccccc12)NCc1ccc2c(c1)OCO2	-2%	-9%	0%	-10%	4%	-5%
CCCC(=O)N1CCN(c2ccc(NC(=O)c3cccs3)cc2Cl)CC1	0%	-14%	-4%	7.3µM*	-3%	-10%
Cc1cccc2cc(CN(CCCO)C(=O)Nc3ccc(Cl)cc3)c(=O)[nH]c12	0%	3%	-2%	21µM*	1%	-10%
O=C(NCc1ccco1)c1ccc2c(=O)n(CC3CCCO3)c(=S)[nH]c2c1 (stereo not drawn)	-4%	23%	2%	13µM*	-1%	-2%
CC(C)c1cc(C(=O)NNC(=S)NCc2ccco2)c(O)c(C(C)C)c1	1%	-11%	3%	18µM*	-6%	-12%
COc1ccc(/C(C)=N\Nc2nc(-c3ccc(Cl)cc3)cc(C(F)(F)F)n2)cc1OC	1%	12%	1%	8.2µM*	0%	7%
COC(=O)C1=C(C(=O)OC)[C@@H]2N(C)c3ccccc3[C@@]23C[C@@H](C(=O)OC)N(S(=O)(=O)c2ccc(C(F)(F)F)cc2)C3=N1	/	/	/	/	1%[11.5 µM]	/
CN(C)C(=O)/C(=C/c1ccc(-c2cccc([N+](=O)[O-])c2)o1)NC(=O)c1ccccc1	4%	-3%	0%	?	6%	2%
Cc1occc1-c1nnc(SCC(=O)c2c[nH]c3ccccc23)n1C	-3%	-9%	0%	9%	25µM*	-1%
CCOc1ccc(OCC)c(NC(=O)CSc2nc3c(c(=O)n(C)c(=O)n3C)n2C)c1	0%	/	/	4%	-4%	/
Cc1cc(C)n2nc(CNS(=O)(=O)c3ccc(F)c(C)c3)nc2n1	-4%	-5%	-2%	17%	?	8%
COc1cc([N+](=O)[O-])ccc1NC(=O)NCc1ccccn1	2%	-4%	2%	14%	5%	5%
C=CC(=O)Nc1cccc(Oc2ncnc3[nH]cc(-c4cnc5ccccc5c4)c23)c1	-1%	6%	0%	7.3µM*	/	3%
COc1ccc(-c2cc(C(F)(F)F)nc(SCC(=O)N3CCOCC3)n2)cc1OC	0%	0%	-3%	8.2µM*	-2%	0%
CN1CCc2c(OCC(=O)N3CCC(Cc4ccccc4)CC3)cccc2C1=O	2%	?	0%	9.2µM*	-2%	i
CCOc1ccc(C(=O)Nc2cc(-c3nc4ccccc4[nH]3)ccc2C)cc1[N+](=O)[O-]	2%	-7%	3%	23µM*	-7%	4%
O=C1NC2(CCCCC2)C(=O)N1Cc1cccc(C(F)(F)F)c1	-1%	-1%	-1%	9.2µM*	2%	i
N#Cc1ccc(CSc2nnc(-c3cccs3)n2-c2ccccc2)cc1	-3%	5%	?	21µM*	3%	-7%
Cc1ccc2nsnc2c1NC(=O)c1ccc([N+](=O)[O-])cc1	-2%	13%	-2%	16µM*	12%	-18%
CCCNS(=O)(=O)c1ccc(CCC(=O)Nc2ccc3c(c2)OCCO3)cc1	6%	-18%	?	-2%	-3%	-8%
COCCN(CCOC)c1ncnc2c1c(-c1ccccc1)cn2-c1ccc(C)c(Cl)c1	/	/	/	/	/	11%
CCOc1ccc(-c2cc(C(=O)Oc3ccc(C#N)cc3)no2)cc1	/	/	/	/	/	-4%
COc1ccccc1NC(=O)C1=C(C)NC2=C(C(=O)CC(c3ccc(OC)c(OC)c3)C2)C1c1coc2ccccc2c1=O (stereo not drawn)	-1%	-14%	1%	10µM*	7%	5%
Cc1ccc(CNC(=O)CSc2ncc(C(=O)Nc3ccccc3)c(=O)n2C)cc1	5%	1%	3%	?	/	4%
CCCCC(=O)NC(c1ccccc1Cl)c1ccc2cccnc2c1O (stereo not drawn)	3%	-11%	-2%	3.3µM*	0%	9%
SMILES	Tb PFK inh	Rango dissoc inh	Rango complex inh	ELG1 repair inh	PKM2 act	Tb PGK inh
CCC(=O)Nc1ccc(NC(=O)c2ccco2)c(OC)c1	0%	-2%	2%	?	0%	5%
COc1ccc(-c2cc(C(=O)NC3CCCC3)c3ccccc3n2)cc1OC	/	9%	?	/	/	-9%
CN(Cc1ccccc1)S(=O)(=O)c1ccc(NC(=S)NC(=O)C2CCCC2)cc1	-1%	1%	0%	16µM*	2%	i
CC(=O)N1CCCC1c1nc2ccccc2n1Cc1ccccc1C (stereo not drawn)	/	/	/	/	/	13%
CN(CC(=O)NC(=O)NCc1ccccc1)CC(=O)Nc1ccc(Cl)c(Cl)c1	-3%	15%	-2%	18µM*	/	-3%
Cc1nn(C)cc1C(C)NC(=O)c1cc(COc2cccc3cnccc23)on1 (stereo not drawn)	0%	-16%	-1%	18µM*	1%	3%
CC(=O)c1ccc(C(=O)Nc2ccc(N3CCOCC3)cc2)cc1	3%	-17%	-1%	?	-14%	1%
COc1ccccc1C(=O)Nc1ccccc1N1CCCCC1	3%	2%	5%	?	/	-17%
CCOC(=O)c1c(C)c(-c2ccccc2)n(CC(=O)Nc2cc(C)cc(C)c2)c1C	/	/	/	/	/	0%
CCOc1cccc(-c2nnc3sc(C4CCCCC4)nn23)c1	-7%	-12%	5%	21µM*	-4%	-3%
O=C(CN(Cc1ccco1)C(=O)c1cc(=O)[nH]c2ccccc12)Nc1ccccc1Br	-1%	-8%	-2%	21µM*	5%	-5%
CCN1/C(=C/C(C)=C/c2sc3ccccc3[n+]2CC)Sc2ccccc21	-5%	-8%	0%	1.8µM*	-54%	?
CC(=O)n1cc([C@H]2C=C(C(=O)Nc3ccccc3)O[C@@H](OCc3ccc(CO)cc3)C2)c2ccccc21	-1%	-4%	?	9.2µM*	0%	i
COc1cccc(N2CCN(C(=O)C3CCCN(c4ncnc5c4nc4n5CCCCC4)C3)CC2)c1 (stereo not drawn)	1%	-11%	2%	3.3µM*	-2%[0.46 µM]	i
